# Screening data deposited in PubChem BioAssay by National Center for Advancing Translational Sciences (NCATS).
# Most compounds without a hit are left out; they make up all but 1.8% or so of the library.
# GLP1R cytotox = cytotoxicity counter-screen for GLP-1 receptor inverse agonists; HEK293 cAMP-luciferase reporter cells, luminescence, 24 h; Potency, µM (series often up to 38.3 µM), without a hit: at the top dose activity change, negative = inhibition, hits mostly inhibitors; hit rate 0.13% among 410,000;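 further: loss of luciferase light is scored as toxicity; potency means the concentration at half of the fitted maximal effect; on the % scale 0 is the no-effect control and ±100 the full control effect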
#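 Step one: seed cells (200 cells/uL, DMEM with 10% Nu serum, 1% pen-strep). Step two: 12-hour incubation at 37 deg C. Step three: pin 23 nL compound, incubate 24 hr. Step four: add luciferase reagent, read luminescence 12 min later.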
# GLP1R ag = activates the human GLP-1 receptor; P43220; HEK293 GLP-1R CRE-luciferase, luminescence, 4-6 h; cells express a hypersensitive GLP-1R form; Potency, µM (top dose mostly 45.6 µM), inactives show top-dose activation, usual class: activators; hit rate 0.007% among 380,000; AID 624172; further: potency means the concentration at half of the fitted maximal effect; % of control where 0% means no effect
# Target sequence (P43220 whole entry, looked up): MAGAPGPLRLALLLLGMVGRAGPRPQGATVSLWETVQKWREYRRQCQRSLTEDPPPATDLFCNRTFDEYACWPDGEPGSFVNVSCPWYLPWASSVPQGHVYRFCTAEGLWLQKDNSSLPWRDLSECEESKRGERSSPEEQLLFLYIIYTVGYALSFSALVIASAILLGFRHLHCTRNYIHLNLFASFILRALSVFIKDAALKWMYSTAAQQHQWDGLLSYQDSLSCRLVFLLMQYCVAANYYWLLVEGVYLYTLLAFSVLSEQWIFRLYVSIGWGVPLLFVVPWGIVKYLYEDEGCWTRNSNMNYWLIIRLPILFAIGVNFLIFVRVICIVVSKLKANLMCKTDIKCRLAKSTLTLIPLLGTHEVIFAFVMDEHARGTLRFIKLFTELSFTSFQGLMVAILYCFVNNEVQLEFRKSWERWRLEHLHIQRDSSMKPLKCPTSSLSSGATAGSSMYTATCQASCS
# TRPML1 agonist = activates the human TRPML1 channel; TRPML1-expressing cells, Ca2+ dye fluorescence, FDSS; hit rate 0.12% among 410,000; AID 624414; activation, % (no concentration beside the values); Q9GZU1; in the data active means activation above about 50%; inconclusive means mostly about 30% to 49%; further: 0% is about no effect
#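 Agonist activity was taken from a 110 s kinetic Ca2+ dye read on the FDSS after pinning compounds onto TRPML1-DL cells. The cells were seeded at 1,500/well with Tet inducer, incubated about 16 h, then dye-loaded at room temperature.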
# GLP1R inv ag = inverse agonists of human GLP-1 receptor. P43220. HEK293 GLP-1R CRE-luciferase, luminescence, 24 h; GLP-1R form is constitutively active. Potency, µM (top dose mostly 38.3 µM), for the others: top-dose activity change, negative = inhibition, hits mostly inhibitors. hit rate 1.6% among 410,000. AID 624417; further: potency means the concentration at half of the fitted maximal effect; on the % scale 0 is the no-effect control and ±100 the full control effect; nearly all actives have a fitted effect of over 55% in size
#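 Seeding at 200 cells/uL, 12 h culture, 24 hr compound treatment, then luciferase reagent and a luminescence read; cells are HEK293 stably expressing a constitutively active GLP-1R plus cAMP-responsive luciferase.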
# TRPML1 inh = blocks the human TRPML1 channel; Q9GZU1; TRPML1-inducible cells, Ca2+ dye fluorescence, FDSS; stronger effect = lower value; inhibition of EC80 agonist-evoked calcium signal; activity change, negative = inhibition, % (concentration not given with the values); hit rate 0.02% among 390,000; in the data active means activity change below about -50%; inconclusive means between about -30% and that limit;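 further: stimulus is agonist 54-4 at its EC80 concentration; on the % scale 0 is the no-effect control and ±100 the full control effect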
#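 TRPML1-DL cells, Tet-induced overnight (~16 h, 37 °C) at 1,500 cells/well, were loaded with Ca8 no-wash dye plus quencher for 45-90 min at room temperature. Compounds were pinned during FDSS kinetic reading; agonist 54-4 at EC80 (4 uM final) then added.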
# * marks the source's active call; other numbers are inactive results; u = inconclusive; x = no result shown; [ ] = remark or other dose. Unless noted, the call rests on the fitted dose curve; in most records, active means well fitted curve in the direction sought with a large enough effect; inconclusive means small, poorly fitted or top-dose-only effect, or another doubt; inactive means no such curve, though single readings can be large; an effect the other way counts as inactive or inconclusive.
SMILES,GLP1R cytotox,GLP1R ag,TRPML1 agonist,GLP1R inv ag,TRPML1 inh
COc1ccc(NC(=O)CC2C(=O)N(c3ccc(C)cc3)C(=O)N2Cc2cccnc2)cc1 (configuration not stated),3.5%,x,-0.5,-0.7%,-8.9
O=C1c2cccc3c(O)ccc(c23)C(=O)N1Cc1ccco1,136.1%,-3.8%,99.2*,2.6%,-18.7
O=C(c1ccc(OC2CCN(CCc3ccccc3)CC2)cc1)N1CCCCC1CCCO (configuration not stated),-9.8%,-4.5%,1.6,11.2µM*,-10.7
CCN1/C(=C/c2ccc3cc(C)ccc3[n+]2CC)Sc2ccccc21,-20.1%,-6.1%,u,u,-6.4
Cc1ccc(N(CC(O)Cn2c3ccccc3c3ccccc32)S(=O)(=O)c2ccc(F)cc2)cc1 (configuration not stated),1.7%,x,0.0,-6.0%,35.1
CC(C)(C)Cc1nc2ccccc2n1CCc1ccccc1,-3.8%,5.5%,0.9,5.01µM*,9.6
CCc1ccc(-c2csc(NC(=O)C3CCCO3)c2C(=O)OC(C)C)cc1 (configuration not stated),20.9%,-1.6%,2.4,1.26µM*,12.1
CC(C)CNC(=O)COC(=O)c1c2c(nc3ccccc13)/C(=C/c1cccs1)CC2,-8.5%[1.53 µM],-1.5%,2.0,u,-4.5
CC1CCCCC1NCC(=O)Nc1ccccc1-c1ccccc1 (configuration not stated),-0.2%,4.9%,0.5,4.47µM*,11.9
CCN(CC)C(=S)S,x,0.1%,x,x,x
CC1=C(C(=O)Nc2ccccc2C(=O)NC2CCCCC2C)SCCO1 (configuration not stated),0.0%,1.3%,0.6,10µM*,1.6
COC(=O)c1cc(Cl)cc2c(C)c(C3(O)CCCCC3)[nH]c12,7.7%,15.6%,1.0,7.08µM*,48.9
CCOc1ccc(/C=C/c2nc(C#N)c(N3CCN(CC)CC3)o2)cc1,-2.4%,x,-0.4,-5.4%,0.8
CCN1CCN(CC(=O)Nc2cc(S(=O)(=O)N(CC)c3ccccc3)ccc2Cl)CC1,u,8.1%,0.8,10µM*,0.7
Cc1cc(C(=O)Nc2cccc(C(=O)O)c2)c(C)o1,-16.1%,-11.9%,0.0,0.0%,7.3
CCCCCCc1ccc(N2C[C@H](CCCCC)[C@@H](CC(=O)NCc3ccccc3)C2=O)cc1,5.9%,-4.2%,0.8,4.47µM*,-8.0
CC1CCc2c(nc3sc4c(c3c2N)CCCC4)C1 (configuration not stated),u,21.6%,-0.2,5.62µM*,7.0
CCOC(=O)c1c(S(=O)(=O)N2CCN(c3cccc(C(F)(F)F)c3)CC2)c(C)n(C)c1C,-0.7%,x,-0.7,2.2%,-14.2
CCCCNC(=O)C(CC)Sc1nnc(-c2ccc(F)cc2)c(-c2ccc(F)cc2)n1 (configuration not stated),2.6%,x,1.7,-23.5%,9.1
Oc1ccc(Cl)cc1-c1cc(-c2ccco2)[nH]n1,u,-28.3%,0.1,10µM*,0.8
CCN(c1ccccc1)S(=O)(=O)c1cc(C(=O)Nc2ccc(F)c(F)c2)ccc1F,u,-2.5%,-0.1,1.41µM*,14.3
CCC1CCCCN1CCCNC(=O)c1[nH]c2ccccc2c1Sc1ccc(Cl)cc1 (configuration not stated),u,x,-0.3,u,-24.0
O=C(CN1CCN(Cc2ccc3c(c2)OCO3)CC1)N1CCc2[nH]c3ccc(F)cc3c2C1,-17.7%,-5.2%,-0.1,8.91µM*,-3.0
CCCCNC(=O)[C@@H]1CC=C[C@@H]2CCN(Cc3ccccc3)C(=O)[C@@H]21,x,x,-0.8,x,x
COc1ccc(N(C(=O)c2ccccc2C)S(=O)(=O)c2ccc(C)cc2)cc1,-2.5%,x,0.1,10µM*,-4.3
SMILES,GLP1R cytotox,GLP1R ag,TRPML1 agonist,GLP1R inv ag,TRPML1 inh
CCn1c(SC(C)C(=O)NCc2ccco2)nnc1-c1ccccc1 (configuration not stated),x,x,-0.8,x,x
CCN(c1ccccc1)S(=O)(=O)c1ccc(Cl)nc1,-3.7%,1.2%,-0.4,-0.3%,5.8
COc1ccc(CN2C[C@H](Cc3ccccc3)[C@@H](CC(=O)Nc3ccccc3)C2=O)cc1,-4.1%,13.9%,0.1,8.91µM*,9.2
Cc1ccc(NC(=O)Nc2cccc([N+](=O)[O-])c2)cc1F,-6.8%,-2.1%,0.1,u,8.5
Cc1ccc(-c2nn(-c3ccc(F)cc3F)c3c2cnc2c(F)cccc23)cc1,21.5%,x,2.7,-2.2%,14.5
COc1cccc(NC(=O)CSc2nnc(-c3ccoc3C)n2-c2ccccc2)c1,1.7%,4.0%,0.9,11.2µM*,4.9
O=C(c1ccccc1)C1CN(c2ccccc2)CC1c1ccc(Cl)cc1 (configuration not stated),13.1%,-9.2%,-1.7,0.0%,15.0
COc1ccc(-n2cc(CN3CCCC3)c(-c3cccc(F)c3)n2)cc1,u,14.7%,0.7,u,6.1
CC[C@@H]1OC(=O)C[C@H](O)[C@@H](C)[C@@H](O[C@H]2O[C@@H](C)[C@H](O[C@@H]3C[C@](C)(O)[C@H](O)[C@@H](C)O3)[C@@H](N(C)C)[C@@H]2O)[C@@H](C=O)C[C@@H](C)C(=O)/C=C/C(C)=C[C@@H]1CO[C@H]1O[C@@H](C)[C@H](O)[C@H](OC)[C@@H]1OC,x,1.1%,x,x,x
CNCCCC1c2ccccc2C=Cc2ccccc21,-5.6%,5.2%,1.2,u,8.5
CN(C)CCCN(Cc1ccccc1)C(=S)Nc1ccc(SC(F)F)cc1,-24.9%,15.3%,0.4,11.2µM*,-1.0
Cc1ccc(C(=O)N2c3ccccc3Sc3ccccc32)cc1,-14.1%,9.0%,-0.5,-28.6%,x
O=C(CNC(=O)Cn1ccc2ccccc2c1=O)NCCCN1CCN(c2cccc(Cl)c2)CC1,11.4%,-0.7%,0.0,10µM*,-4.4
